# Results filed as inconclusive are left out. Active and inactive are the calls of the source. The calls were made as follows: active = hit-call score of the fitted dose curve at least 0.9, where 1 is the maximum; inconclusive = response in the unintended direction; inactive = score below 0.9.
# Test: ACEA_ER_AUC_viability: ACEA Biosciences xCELLigence Real-Time Cell Analysis on Estrogen Receptor Agonism for Viability (AID 2283782);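 also: continuous compound exposure with impedance area under curve over 80 h; hit means loss of impedance signal meaning reduced cell growth or viability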
# Method in brief: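 T-47D; phenol red-free RPMI1640 + 10% CS-FBS; 8 conc., 1:4 serial, max 100 uM final, ≤0.5% DMSO; n = 2; continuous exposure; impedance monitored to 80 h post-dose; AUC vs DMSO.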
SMILES,outcome,AC50
C=C(C)C(=O)OCC1CO1 (stereo unspecified),inactive,
N#C/C=C/c1ccccc1,,50 µM (active)
Oc1ccc(I)cc1,,73.7 µM (active)
CC(C)(C)OOC(C)(C)C,inactive,
N#Cc1c(-c2ccc(Cl)cc2)[nH]c(C(F)(F)F)c1Br,,6.72 µM (active)
CNC(=O)Oc1ccc(N(C)C)c(C)c1,,39.7 µM (active)
